An excerpt weighted towards active compounds, which were near 1.6% of everything screened.
KCNQ2 enhance: potentiators of rat KCNQ2 potassium channel. O88943. CHO-K1 KCNQ2, FluxOR thallium flux fluorescence; active compounds read high. B-score at 10 µM. 310,000 compounds, 0.54% hits;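 active = fluorescence ratio B-score at least 3 SD of library B-scores, with initial fluorescence B-score within 3 of them, cut at about 5.3 in these data; same plate scores as AID 2156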;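 note: B-score of peak minus minimum over baseline fluorescence ratio after K+ and Tl+ stimulus; positive B-score means potentiation of KCNQ2 with more thallium influx and brighter signal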
Target sequence (O88943 whole entry, looked up): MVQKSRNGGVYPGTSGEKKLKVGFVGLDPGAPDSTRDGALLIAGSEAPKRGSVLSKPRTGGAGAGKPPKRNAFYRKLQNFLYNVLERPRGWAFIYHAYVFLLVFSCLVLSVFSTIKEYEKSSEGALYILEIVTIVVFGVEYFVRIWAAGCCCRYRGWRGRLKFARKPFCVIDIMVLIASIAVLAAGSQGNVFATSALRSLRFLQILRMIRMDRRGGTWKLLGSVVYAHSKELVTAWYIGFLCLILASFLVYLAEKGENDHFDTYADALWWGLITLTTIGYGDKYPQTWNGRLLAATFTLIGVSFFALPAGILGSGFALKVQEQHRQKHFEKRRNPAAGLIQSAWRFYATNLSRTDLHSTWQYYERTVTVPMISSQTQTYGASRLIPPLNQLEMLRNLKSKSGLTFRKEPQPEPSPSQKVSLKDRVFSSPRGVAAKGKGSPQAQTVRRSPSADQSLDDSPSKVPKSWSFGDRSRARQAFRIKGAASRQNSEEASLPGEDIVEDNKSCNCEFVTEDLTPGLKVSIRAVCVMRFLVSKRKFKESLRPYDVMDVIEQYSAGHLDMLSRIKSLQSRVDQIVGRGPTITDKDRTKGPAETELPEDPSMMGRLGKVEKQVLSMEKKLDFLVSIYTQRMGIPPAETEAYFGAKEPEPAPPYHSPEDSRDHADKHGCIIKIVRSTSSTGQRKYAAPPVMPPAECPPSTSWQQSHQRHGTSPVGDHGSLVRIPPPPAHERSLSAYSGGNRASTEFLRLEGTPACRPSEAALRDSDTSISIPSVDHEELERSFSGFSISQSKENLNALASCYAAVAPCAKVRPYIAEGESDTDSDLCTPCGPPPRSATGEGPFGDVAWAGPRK
KCNQ2 inh: KCNQ2 (rat) channel inhibition; 310,000 compounds, 1.1% hits; B-score at 10 µM; AID 2156; CHO-K1 KCNQ2, FluxOR thallium flux, 20 min; active compounds read low;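 active = fluorescence ratio B-score at most minus 3 library SDs, with starting brightness B-score within 2 library SDs, cut at about -5.5 in these data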
Kir21 confirm: confirmation of mouse Kir2.1 potassium channel inhibitors; Kir2.1-expressing cells, FluxOR thallium flux fluorescence; active compounds read low; Tl flux remaining, % of negative control (active compounds read low), % at 10 µM; 2,300 compounds, 41% hits; shares compounds with KCNQ2 enhance;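 active = Primary-screen hit whose thallium flux fell at least 3 control SD below untreated wells in both duplicates, with normal baseline fluorescence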
HEK293 ctr: counter-screen for Kir2.1 inhibitors: effect in parental HEK293 cells; shares compounds with KCNQ2 enhance; FluxOR signal as % of negative control (100 = no effect), % at 10 µM; AID 2105; FluxOR thallium flux fluorescence; 0% = unstimulated blank wells; 2,300 compounds, 19% hits;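 active = dye signal at least 3 control SD above or below untreated wells in both duplicates, raw fluorescence within 3, either direction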;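 note: percent is based on the flux ratio of peak minus minimum fluorescence over baseline F0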
CHO-K1 ctr: parental CHO-K1 activity in KCNQ2 potentiator counter-screen; AID 2282; activity increase over 3SD of controls, % at 10 µM; 1,200 compounds, 43% hits; parental CHO-K1 cells, FluxOR thallium flux fluorescence; zero = vehicle mean+3SD, 100% = vehicle-minus-blank window; shares compounds with KCNQ2 enhance;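 active = signal rise of at least 3 SD above the untreated control mean, in both duplicate wells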;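 note: counter screen of KCNQ2 potentiator hits so any rise reflects channel-independent effects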
KCNQ1 pot spec: selectivity of KCNQ2 potentiators: effect on human KCNQ1; 1,200 compounds, 28% hits; activation over 3SD threshold, % at 10 µM; shares compounds with KCNQ2 enhance; CHO KCNQ1 stable, FluxOR thallium flux fluorescence; beyond 3SD, as % of vehicle-control signal;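 active = fluorescence ratio rise of at least 3 SD of vehicle wells above their mean, in both replicate wells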
KCNQ2 pot conf: confirmation of rat KCNQ2 potassium channel potentiators. shares compounds with KCNQ2 enhance. CHO-KCNQ2 cells, FluxOR thallium flux fluorescence. potentiation, less the hit threshold, % at 10 µM. 1,200 compounds, 68% hits;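 active = fluorescence ratio rising 3 SD or more over the vehicle control mean in both replicates, plus primary screen hit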;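 note: peak minus minimum thallium fluorescence divided by baseline after K/Tl stimulus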
Kir21 spec: mouse Kir2.1 off-target activity of KCNQ2 potentiators. shares compounds with KCNQ2 enhance. HEK293 Kir2.1, FluxOR thallium flux fluorescence. activity over 3SD threshold, % at 10 µM. 1,200 compounds, 2% hits;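 active = fluorescence ratio rise of at least 3 SD above the vehicle-control mean, seen in both replicates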
KCNQ2 W236L pot: KCNQ2 potentiators acting on retigabine-insensitive rat KCNQ2 W236L mutant | shares compounds with KCNQ2 enhance | CHO KCNQ2-W236L, automated patch clamp current | current increase over 3SD of negative controls (%), active compounds read high, % at 25 µM | 940 compounds, 10% hits | AID 2558;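 active = current increase at least 3 SD of the untreated controls above them in both duplicate recordings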
Hits are given with their value; ! = not confirmed by another sample.

Cc1nn2c(N)c(-c3ccccc3)cnc2c1-c1ccc(Cl)cc1 was read as KCNQ2 inh inactive.
For CCOc1ccccc1NC(=O)NNS(=O)(=O)c1cc(OC)ccc1OC the results were KCNQ2 enhance inactive and KCNQ2 inh inactive.
For CCOC(=O)N1CCN(C(=O)c2ccc3c(c2)N(Cc2cc(C)ccc2C)C(=O)c2ccccc2S3=O)CC1 (centres undefined) the results were KCNQ2 inh inactive.
CCOc1ccc2oc(C(=O)NCC(C)(C)CN(C)C)c(C)c2c1 was read as KCNQ2 enhance inactive and KCNQ2 inh inactive.
Screening CCCCCCCCC/C(=N\O)c1ccccn1 returned KCNQ2 enhance 24, KCNQ2 inh inactive, Kir21 confirm inactive, HEK293 ctr 66%, CHO-K1 ctr inactive, KCNQ1 pot spec inactive, KCNQ2 pot conf 20, Kir21 spec inactive and KCNQ2 W236L pot inactive.
`Cc1cc(C)c2cc(C#N)c(N3CCCN(C(=S)NCCCN(C)C)CC3)nc2c1` gave KCNQ2 inh inactive, Kir21 confirm 50% and HEK293 ctr inactive.
For O=C(Cc1ccccc1)NCc1ccc2c(c1)OCO2 the results were KCNQ2 enhance inactive and KCNQ2 inh inactive.
Screening Cc1cc(C(=O)NNC(=O)c2sccc2C)c(C)o1 returned KCNQ2 enhance inactive and KCNQ2 inh inactive.
`CCCN(CCC)S(=O)(=O)c1ccc(Cl)c(OC)c1` gave KCNQ2 inh inactive, Kir21 confirm 55% and HEK293 ctr inactive.
For COc1ccc(C2=NN(C(=O)CSc3nc(=O)n4cc(C)ccc4n3)C(c3ccc(C)cc3)C2)cc1 (centres undefined) the results were KCNQ2 inh inactive.
`Cc1cc(C)c(OCCCNCc2ccccc2)c(Br)c1` gave KCNQ2 inh inactive, Kir21 confirm 11.5% and HEK293 ctr inactive.
Cc1ccc(S(=O)(=O)NC2c3cccc4cccc(c34)C2Sc2nncn2C)cc1 (centres undefined) was read as KCNQ2 enhance inactive and KCNQ2 inh inactive.
`Nc1ccccc1C(=O)Nc1cccc2ccccc12` gave KCNQ2 inh inactive.
Screening O=c1c2ccccc2[nH]c(=S)n1CCN1CCCCC1 returned KCNQ2 enhance inactive and KCNQ2 inh inactive.
`COc1cc(/C=C/C(=O)O)cc(S(=O)(=O)N2CCN(S(=O)(=O)c3ccc(Cl)cc3)CC2)c1OC` gave KCNQ2 inh inactive.
`CC(C)(Oc1ccc(Cl)cc1)C(=O)Nc1ccc(S(=O)(=O)Nc2ncccn2)cc1` gave KCNQ2 enhance inactive and KCNQ2 inh inactive.
For Cc1ccc2c(c1)N(CC(=O)NC1CCC(C)CC1)C(=O)c1cccnc1O2 (centres undefined) the results were KCNQ2 enhance inactive and KCNQ2 inh inactive.
For Cc1ccc(C(=O)CSc2cc(C)nc(SCC(=O)c3ccccc3)n2)cc1 the results were KCNQ2 inh inactive.
CCOC(=O)CC1(NC(=O)C2CCC(=O)N(C3CC3)C2)CCCCC1 (centres undefined) was read as KCNQ2 inh inactive.
For N#Cc1ccccc1NC(=O)CSC1=Nc2ccccc2C2CC=NN12 (centres undefined) the results were KCNQ2 inh inactive.
O=C(Nc1ncc([N+](=O)[O-])s1)c1cccs1 was read as KCNQ2 enhance 7.7!, KCNQ2 inh inactive, Kir21 confirm inactive, HEK293 ctr inactive, CHO-K1 ctr 3.5, KCNQ1 pot spec inactive, KCNQ2 pot conf inactive and Kir21 spec inactive.
Screening CN(C(=O)COC(=O)C1CCN(S(=O)(=O)c2ccc3c(c2)OCCO3)CC1)C1CCCCC1 returned KCNQ2 inh inactive.
For C=CCOc1ccc(/C=C2\SC(=S)N(NS(=O)(=O)c3ccc(C)cc3)C2=O)cc1 the results were KCNQ2 enhance 7.7, KCNQ2 inh inactive, Kir21 confirm inactive, HEK293 ctr 158.5%, CHO-K1 ctr 16.8, KCNQ1 pot spec inactive, KCNQ2 pot conf 17.1, Kir21 spec inactive and KCNQ2 W236L pot inactive.
Screening Cc1ccc(C)c(NS(=O)(=O)c2c(C)ccc3nsnc23)c1 returned KCNQ2 inh inactive.
O=C(Nc1cccnc1)C(Cc1ccccc1)n1cccc1 (centres undefined) was read as KCNQ2 enhance inactive and KCNQ2 inh inactive.
Screening O=C(/C=C/c1ccccc1Cl)c1ccccc(=O)c1O returned KCNQ2 enhance 8.4, KCNQ2 inh inactive, Kir21 confirm inactive, HEK293 ctr 153%, CHO-K1 ctr inactive, KCNQ1 pot spec 4.1, KCNQ2 pot conf inactive and Kir21 spec inactive.
CCOC(=O)c1cc2c(=O)n3ccccc3nc2n(Cc2ccco2)c1=NC(=O)c1ccccc1OCC was read as KCNQ2 inh inactive.
Screening O=C(COc1ccc(Cl)cc1)Nc1cc(NC(=O)COc2ccc(Cl)cc2)cc(C(=O)O)c1 returned KCNQ2 enhance inactive and KCNQ2 inh inactive.
Screening CCOC(=O)C1(Cc2ccc(Cl)cc2)CCN(Cc2cn(CC)nc2C)CC1 returned KCNQ2 enhance inactive and KCNQ2 inh inactive.
Cc1ccc(SCC(=O)Nc2ccc3c(c2)C(=O)N(C)C3=O)cc1 was read as KCNQ2 inh inactive.
Screening O=C(CC1SC(=Nc2ccccc2)N(CCc2ccccn2)C1=O)Nc1ccc(F)cc1 (centres undefined) returned KCNQ2 enhance inactive and KCNQ2 inh inactive.
`Cc1ccc(C(=O)NC(=S)N(C)C2CCCCC2)cc1` gave KCNQ2 enhance 5.7, KCNQ2 inh inactive, Kir21 confirm inactive, HEK293 ctr 212%, CHO-K1 ctr inactive, KCNQ1 pot spec 18, KCNQ2 pot conf 31, Kir21 spec inactive and KCNQ2 W236L pot inactive.
For CCOc1nc(C)cc(C)c1S(=O)(=O)c1cccc(Cl)c1 the results were KCNQ2 inh inactive, Kir21 confirm 61% and HEK293 ctr inactive.
For O=S(=O)(c1ccc(Cl)cc1)N1CCSC1c1ccco1 (centres undefined) the results were KCNQ2 inh inactive, Kir21 confirm 66% and HEK293 ctr inactive.
Screening c1ccc(-c2nc3ccccc3[nH]2)nc1 returned KCNQ2 inh inactive.
For COc1ccc(NC2CCCN(C(=O)c3cn(C)c4ccccc34)C2)cc1 (centres undefined) the results were KCNQ2 inh inactive.
Screening O=[N+]([O-])c1ccc(Nc2ccccc2)c2nonc12 returned KCNQ2 enhance inactive and KCNQ2 inh inactive.
For O=C(Cn1ccc(C(F)(F)F)n1)Nc1cccc(S(=O)(=O)N2CCCCC2)c1 the results were KCNQ2 enhance inactive and KCNQ2 inh inactive.
